Screening data (PubChem BioAssay)
An excerpt weighted towards active compounds, which were near 18% of everything screened.
RORg inh: inhibitors of mouse ROR gamma transcriptional activity. P51450. Drosophila S2 Gal4-RORgamma UAS-luciferase reporter, 20 h. Potency, µM (titrated, usually from 53.6 µM), for inactives: top-dose activity change, negative = inhibition, usual class: inhibitors. hit rate 5.4% among 310,000; note: potency is the fitted concentration of half-maximal effect; nearly all actives have a fitted effect of over 60% in size
Target sequence (P51450 whole entry, looked up, the tested form may be a part): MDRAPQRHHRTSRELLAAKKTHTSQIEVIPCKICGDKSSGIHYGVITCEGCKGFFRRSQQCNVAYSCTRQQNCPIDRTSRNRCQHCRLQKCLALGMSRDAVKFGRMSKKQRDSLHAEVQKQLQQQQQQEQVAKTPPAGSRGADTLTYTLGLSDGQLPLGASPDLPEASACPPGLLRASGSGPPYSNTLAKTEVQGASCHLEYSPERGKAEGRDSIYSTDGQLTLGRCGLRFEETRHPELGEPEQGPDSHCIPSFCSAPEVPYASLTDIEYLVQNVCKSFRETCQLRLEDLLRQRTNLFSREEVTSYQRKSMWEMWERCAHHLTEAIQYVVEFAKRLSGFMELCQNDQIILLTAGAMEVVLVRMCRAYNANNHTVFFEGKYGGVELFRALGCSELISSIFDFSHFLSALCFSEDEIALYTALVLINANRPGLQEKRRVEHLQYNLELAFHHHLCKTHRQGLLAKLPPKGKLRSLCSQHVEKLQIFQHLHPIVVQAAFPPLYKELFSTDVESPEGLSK
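Luminescence from a UAS-regulated Photinus luciferase reporter in stably transfected Drosophila Schneider cells is measured; decreased signal marks ROR gamma inhibition. Fusion expression is induced by 700 uM copper sulfate for 20 hr.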
DT40 TDP1 CPT: DT40-hTDP1 cell growth loss with CPT | chicken DT40 Tdp1-/-;hTDP1 cells + 20 nM CPT, ATP luminescence, 48 h | Potency, µM (series often up to 46.2 µM), inactives show at the highest dose activity change, negative = growth inhibition, actives largely listed as inhibitors | hit rate 12% among 420,000; note: potency is the fitted concentration of half-maximal effect; nearly all actives have a fitted effect of over 55% in size
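Chicken DT40 Tdp1-/- cells complemented with human TDP1, 400 cells/well, exposed to compounds plus 20 nM camptothecin for at least 48 h at 37 C; viability read as ATP content by CellTiter-Glo luminescence.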
Gal4-VP16 FLuc: counter-screen for ROR gamma inhibitors: Gal4-VP16 reporter. AID 2546. Drosophila S2 Gal4-VP16 UAS-luciferase, luminescence, 20 h. Potency, µM (series often up to 53.6 µM), without a hit: at the highest dose activity, negative = inhibition, actives largely listed as inhibitors. hit rate 3.5% among 310,000;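 note: Gal4-VP16 expression switched on by copper sulfate through the metallothionein promoter; potency is the fitted concentration of half-maximal effect; nearly all actives have a fitted effect of over 50% in size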
IL-1B inflam inh: blocks inflammasome-driven IL-1 beta release. THP-1 LPS/ATP IL-1B secretion, AlphaLISA, 16 h; active compounds read low. hit rate 4.7% among 360,000. activity change, % at 57.5 µM; in the data active = activity change below about -50%; inconclusive = mostly about -30% to -49%
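Secreted IL-1B measured by AlphaLISA bead assay after 16 h compound exposure of THP-1 cells; compounds (final up to 57.5 uM) added 1 h before LPS (250 ng/mL) and ATP (1.25 mM) stimulation; lower signal means less secretion.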
TDP1 cell noCPT: qHTS for Inhibitors of human tyrosyl-DNA phosphodiesterase 1 (TDP1): qHTS in cells in absence of CPT; DT40 Tdp1-/- hTDP1 cells, no CPT, ATP luminescence, 48 h; Potency, µM (highest dose often 46.2 µM), inactives show top-dose activity change, negative = growth inhibition, hits mostly inhibitors; AID 686978, 2013; hit rate 15% among 420,000; note: potency is the fitted concentration of half-maximal effect; nearly all actives have a fitted effect of over 55% in size
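Chicken DT40 Tdp1-/- cells complemented with human TDP1, screened without camptothecin (DMSO vehicle only), 400 cells/well. Compounds pin-transferred, cells incubated at 37 °C for at least 48 hr. Growth read as ATP-dependent luminescence (CellTiter-Glo, 30 min at RT).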
LDHA inh: blocks human lactate dehydrogenase A; hit rate 0.15% among 480,000; activity change, % (values are at about 110 or 230 µM); purified LDHA, NADH/diaphorase-resazurin fluorescence; active compounds read low; P00338; in the data active = activity change below about -30%; inconclusive = mostly about -25% to -30%;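 note: plate controls were DMSO wells for no effect and wells without enzyme for full effect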
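Resorufin fluorescence (ex540/em590), read at 0 and 20 min after diaphorase/resazurin addition, reports the NADH left after a 5 min room-temperature reaction of 2 nM human LDH5 with 0.06 mM NADH and 0.2 mM pyruvate.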
An asterisk follows results filed as active; ? = inconclusive; nt = no result shown. Unless noted, calls come from the whole dose curve; as a rule, active = well fitted curve in the direction sought with a large enough effect; inconclusive = small, poorly fitted or top-dose-only effect, or another doubt; inactive = no such curve, though single readings can be large; an effect the other way counts as inactive or inconclusive. Unless noted, % is set by controls: 0 for no effect and ±100 for the full control effect.

SMILES	RORg inh	DT40 TDP1 CPT	Gal4-VP16 FLuc	IL-1B inflam inh	TDP1 cell noCPT	LDHA inh
O=C(NCC(O)c1ccc(F)cc1F)c1cnccn1 (stereo unspecified)	nt	nt	nt	nt	nt	8
CCCC(=O)N1CCN(c2nc(C)c3c(c2C#N)CCCC3)CC1	nt	nt	nt	nt	nt	8
Cc1ccc(/C=N/NC(=O)c2ccncc2)s1	7.1µM*	6.5µM*	?	22	15µM*	1
Cc1ccc(-c2c(C(=O)N/N=C/c3cccs3)nnn2-c2nonc2N)cc1	7.1µM*	-14%	5.6µM*	-1	-23%	-12
Cc1ccc(CS(=O)Cc2ccc(C(=O)N3CCN(c4cccc(C)c4C)CC3)o2)cc1 (stereo unspecified)	nt	?	nt	-22	21µM*	-3
Cc1cnc(NC(=O)CCNC(=O)c2ccsc2)s1	nt	nt	nt	nt	nt	-1
Cc1ccc(-c2cc3ccccc3nc2N)cc1	?	16µM*	?	21	26µM*	-2
O=C(NCCc1ccccc1C(F)(F)F)c1cc(COc2ccccc2)on1	nt	16µM*	nt	-5	16µM*	-2
CCN1CCN(C(c2ccc(C(F)(F)F)cc2)c2ccc3cccnc3c2O)CC1 (stereo unspecified)	1.1µM*	?	1.3µM*	-74*	16µM*	7
CCc1ccc2c(c1)-c1ccccc1S(=O)(=O)N2CC(=O)N1CCCCC1	nt	?	nt	nt	?	-3
Cc1cc2oc(C(=O)Nc3nonc3-c3cccs3)c(C)c2cc1C	nt	nt	nt	nt	nt	0
CC(=O)c1ccc(N2CCN(C(=O)c3csc(-c4ccccc4)n3)CC2)cc1	nt	nt	nt	nt	nt	-7
CC(C)(C)c1ccc(-c2nnc(SCC(=O)O)n2N)cc1	-40%	-17%	0%	0	-5%	-4
COc1cc(NC(=O)c2ccc(-c3cccc([N+](=O)[O-])c3)o2)ccc1NC(=O)C(C)C	15%	?	-25%	10	21µM*	3
Cc1c(C#N)c(NC(=O)CN2CCN(CC(=O)N3CCCC3)CC2)n(C2CCCCC2)c1C	nt	nt	nt	nt	nt	-2
C=CCn1c(SCC(=O)O)nnc1-c1ccc(C(C)(C)C)cc1	14µM*	-12%	?	27	?	-1
O=Cc1ccc(OCc2cccc(Br)c2)cc1	nt	nt	nt	nt	nt	5
O=C(c1ccccc1)c1ccc(OCC(O)CNCc2ccc(F)cc2)cc1 (stereo unspecified)	-1%	-2%	-5%	-72*	-25%	-16
O=S(=O)(c1cccc(-c2nnc(SCc3ccc(Cl)cc3)o2)c1)N1CCCCC1	-22%	8.2µM*	9%	5	23µM*	-2
Brc1ccc2nc(C3CCCCC3)c(Cc3ccsc3)n2c1	nt	21µM*	nt	0	16µM*	-2
CCCn1c2ccccc2c2cnn(CC(=O)NCCCN3CCN(c4ccccc4)CC3)c(=O)c21	27%	?	-14%	?	21µM*	-3
COC(=O)c1ccc(OC)c(CSc2nnc(-c3ccc(C(C)(C)C)cc3)o2)c1	1%	16µM*	-12%	-3	21µM*	-9
Cc1c(C(=O)NCCSc2ccc(Cl)cc2)oc2c1C(=O)CCC2	nt	nt	nt	nt	nt	12
CCc1c(C)nc2ncnn2c1NCc1cccs1	3%	?	-6%	-6	26µM*	0
Cc1ccc(CNc2nc3ccccc3nc2NS(=O)(=O)c2ccc(F)cc2)cc1	nt	nt	nt	nt	nt	3
SMILES	RORg inh	DT40 TDP1 CPT	Gal4-VP16 FLuc	IL-1B inflam inh	TDP1 cell noCPT	LDHA inh
O=C(Nc1nnc(-c2ccccc2)o1)C1CCCN1S(=O)(=O)c1cccs1 (stereo unspecified)	nt	-29%	nt	-59*	?	-4
Fc1ccc(N2CCN(c3nc(CN4CCOCC4)nc4scc(-c5ccccc5)c34)CC2)cc1	10µM*	23µM*	-20%	-1	15µM*	-5
CC(C)(C)NC(=O)CNc1nc(-c2ccncc2)nc2ccccc12	nt	nt	nt	nt	nt	-7
O=C(c1cccc(S(=O)(=O)N2CCN(c3ccc(F)cc3)CC2)c1)N1CCCC(C(F)(F)F)C1 (stereo unspecified)	nt	3.3µM*	nt	-17	4.1µM*	-6
Nc1ccc(/C=C/c2ccc([N+](=O)[O-])cc2)cc1	nt	nt	nt	nt	nt	3
Cc1ccc(NS(=O)(=O)c2ccc(C)c(NC(=O)c3ccc(S(=O)(=O)N4CCCCCC4)cc3)c2)c(C)c1	nt	18µM*	nt	8	10µM*	-5
Cc1ccc(S(=O)(=O)c2cnc(SCC(=O)Nc3cc(C)cc(C)c3)nc2N)cc1	nt	?	nt	nt	16µM*	-13
CCCc1cc(=O)oc2cc(OCC(=O)NCc3ccncc3)c(Cl)cc12	nt	nt	nt	nt	nt	-1
COc1ccc(Cc2noc(CN3CCCN(Cc4ccc(F)cc4)CC3)n2)cc1OC	35%	0%	1%	-14	?	-6
O=C1CC(SC(=NCc2ccc3c(c2)OCO3)Nc2ccccc2)C(=O)N1c1ccccc1 (stereo unspecified)	13%	?	-6%	-2	?	-2
COc1ccc(S(=O)(=O)N(C)C[C@@H]2Oc3cc(Br)ccc3S(=O)(=O)N([C@H](C)CO)C[C@@H]2C)cc1	nt	?	nt	-20	16µM*	4
Cn1nc(C(=O)N2CCCC(c3nc4ccccc4s3)C2)c2ccccc2c1=O (stereo unspecified)	nt	nt	nt	nt	nt	5
CCn1c(CCCOc2ccc(Cl)cc2Cl)n[nH]c1=S	2.8µM*	?	3.2µM*	-1	?	-1
Cn1c(=O)c2c(SCc3cccnc3)nc(C3CC3)nc2n(C)c1=O	-10%	-21%	1%	6	?	-10
CC1CCN(CCOc2ccc(C(=O)c3ccccc3)cc2)CC1	13%	16µM*	-2%	-5	?	-15
O=C(NCc1ccc(F)cc1)C1CCN(S(=O)(=O)c2ccc(Cl)cc2)CC1	-7%	3%	1%	-21	?	-5
CCCc1cc(=O)oc2cc(OCC(=O)NCc3cccnc3)c(Cl)cc12	nt	nt	nt	nt	nt	6
COc1ccc(N2CCN(c3ncnc4c3[nH]c3ccccc34)CC2)cc1	?	3.7µM*	7.1µM*	-30	2.3µM*	-1
CCOc1ccccc1NC(=O)c1cc2c(=O)n3ccccc3nc2n1C	nt	nt	nt	nt	nt	4
O=C(NCCc1c[nH]c2ccccc12)c1ccc(-c2ccccc2)cc1	nt	nt	nt	nt	nt	2
